The source made the active and inactive calls. Rule for the calls: active = hit-call score of the fitted dose curve at least 0.9, where 1 is the maximum; inactive = score below 0.9.
experiment: ATG_CRE_CIS: Attagene CIS-FACTORIAL HepG2 Assay for human cAMP Responsive Element (CRE) binding protein 3 (AID 2282926); settings: HepG2 CRE cis-reporter, Attagene multiplexed mRNA; actives raise or lower the signal
Description: ATG_CIS is a cell-based, multiplexed-readout assay that uses HepG2, a human liver cell line, with measurements taken at 24 hours after chemical dosing in a 24-well plate.ATG_CRE_CIS is one of 52 assay component(s) measured or calculated from the ATG_CIS assay. It is designed to make measurements of mRNA induction, a form of inducible reporter, as detected with fluorescence intensity signals by Reverse transcription polymerase chain reaction (RT-PCR) and Capillary electrophoresis technology.Data from the assay component ATG_CRE_CIS was analyzed into 1 assay endpoint. This assay endpoint, ATG_CRE_CIS, was analyzed with bidirectional fitting relative to DMSO as the negative control and baseline of activity. Using a type of inducible reporter, measures of mRNA for gain or loss-of-signal activity can be used to understand the reporter gene at the transcription factor-level as they relate to the gene CREB3. Furthermore, this assay endpoint can be referred to as a primary readout, because this assay has produced multiple assay endpoints where this one serves a reporter gene function. To generalize the intended target to other relatable targets, this assay endpoint is annotated to the dna binding intended target family, where the subfamily is basic leucine zipper.
Human liver HepG2 cells are transiently transfected with multiple reporter transcription units (MRTUs) in 6-well plates using FuGene 6 reagent (Roche; 3 ml FuGene/1 mg DNA). The MRTU constructs are regulated by a cis-regulating element (promoter). […] A major difference between the CIS and TRANS system is that in CIS activities of endogenous TFs are measured, whereas the TRANS assay evaluates changes in activities of exogenous, chimeric NR-Gal4 proteins. […] At the end of 24 hour incubation, total RNA was isolated using TriZol reagent (Invitrogen). The isolated RNA is then reverse-transcribed using oligo(dT) primer and Mo-MLV reverse transcriptase (Invitrogen) with DNAse I (Ambion) treatment for 30 min. The one-tenth of the produced cDNA was amplified by PCR using Taq DNA polymerase (Invitrogen) and two reporter sequence-specific primers. The PCR products were fluorescently labeled by primer extension with 6-arboxyfluorescein (6-FAM) 5'-labeled reporter sequence-specific primer (2 min at 95 C, 20 s at 68 C and 10 min at 72 C) and these products were digested with 5U of HpaI (New England Biolabs) for 2h at 37 C. The fragments were purified using Qiaquick PCR columns (Qiagen), analyzed on an ABI 3130xL genetic analyzer (Applied Biosystems) with peak positions identified by using a set of X-rhodamine (ROX)-labeled MapMarker1000 molecular weight standards (BioVentures). The raw capillary electrophoresis data was processed using Attagraph software (Attagene).

Compound | outcome | AC50
O=c1[nH]cc(F)c(=O)[nH]1 | inactive | –
CC(C)(C)c1cc(O)c(C(C)(C)C)cc1O | – | 23 µM (active)
CCOC(=O)C(C)(C)Oc1ccc(Cl)cc1 | inactive | –
Nc1ccc(S(=O)(=O)c2ccc(N)cc2)cc1 | inactive | –
CC=Cc1ccc(O)c(OC)c1 | inactive | –
CC(CO)OC(C)CO (stereo not given) (tested in a mixture with another compound) | inactive | –
C=CCc1ccc(O)c(OC)c1 | inactive | –
CN1CCCC1=O | inactive | –
Oc1ccc2c(c1)OC[C@@H](N1CCC(O)(c3ccc(F)cc3)CC1)[C@H]2O | inactive | –
Cc1ccccc1Cl | inactive | –
CC1(C)NC(=O)NC1=O | inactive | –
Cc1cc(NC(=O)C(=O)O)cc(C)c1Oc1ccc(O)c2c1CCC2 | inactive | –
COc1ccc(S(=O)(=O)N2C(=O)[C@@](c3ccccc3OC)(N3C[C@H](O)C[C@H]3C(=O)N(C)C)c3cc(Cl)ccc32)c(OC)c1 | – | 87.9 µM (active)
CCCc1cc(=O)[nH]c(=S)[nH]1 | inactive | –
CCOC(=O)CCC(=O)OCC | inactive | –
CNC(=O)[C@H]1O[C@@H](n2cnc3c(NCc4cc(Cl)ccc4OCc4cc(C)no4)ncnc32)[C@H](O)[C@@H]1N | inactive | –
CN[C@H]1CC[C@@H](c2ccc(Cl)c(Cl)c2)c2ccc(S(N)(=O)=O)cc21 | inactive | –
C[C@]12C=CC(=O)C=C1CC[C@@H]1[C@@H]2C(=O)C[C@@]2(C)[C@H]1CC[C@]2(O)C(=O)CO | inactive | –
CCCCCCOCCO | inactive | –
COc1cc(-c2nc(NC(=O)c3cc4cc(C)cc(C)c4n3CC(=O)O)sc2CCC2CCCCC2)c(OC)cc1Cl | – | 36 µM (active)

Compound | outcome | AC50
CC1(C)CC(N=C=O)CC(C)(CN=C=O)C1 (stereo not given) | inactive | –
CCCCCC(=O)O | inactive | –
Nc1ccccc1N | – | 72.5 µM (active)
Cc1ccc(N(C)C)cc1 | inactive | –
NS(=O)(=O)c1cc2c(cc1Cl)NCNS2(=O)=O | inactive | –
NCCO | inactive | –
CCCCCCCCCCCCCCCC | inactive | –
CCCCCCCCCCCC(=O)OC | inactive | –
Cc1oc(-c2ccccc2)nc1CCOc1cccc2c1ccn2CCC(=O)O | inactive | –
Cc1cccc(C)c1O | inactive | –
NC(=O)Cn1c(=O)cc(CCN2CCN(c3nccc4sccc34)CC2)c2ccc(F)cc21 | inactive | –
O=C(O)CCCCC(=O)O | inactive | –
CCCCCCCCCCO | – | 183 µM (active)
Cc1ccc2ncccc2c1 | inactive | –
C1CCC(SSC2CCCCC2)CC1 | inactive | –
Cc1c(C(=O)O)c(O)cc2c1C(=O)c1c(O)c([C@@H]3O[C@H](CO)[C@@H](O)[C@H](O)[C@H]3O)c(O)c(O)c1C2=O | inactive | –
CC(=O)Oc1ccccc1C(=O)O | inactive | –
Cc1ccc(C)c(O)c1C | inactive | –
CC(=O)OC/C=C(\C)CCC=C(C)C | inactive | –
COc1ccc(C)cc1N | inactive | –
